Reference: PubChem BioAssay
Active and inactive are the calls of the source.

Experiments:
Albumin (Bos taurus) = Albumin (Bos taurus) (UniProt P02769); experiment: bovine serum albumin binders on microarray, profiling panel, artefact control for SMM control protein annotation, biochemical, small-molecule microarray, Alexa647 label, 635/667 nm fluorescence (AID 1118); settings: BSA-A647 binding, fluorescence 635 nm, higher = more signal;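 note: score merges 667 nm emission intensity and signal-to-noise per printed compound spot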
Chain of Albumin (Bos taurus) (P02769 whole entry, looked up): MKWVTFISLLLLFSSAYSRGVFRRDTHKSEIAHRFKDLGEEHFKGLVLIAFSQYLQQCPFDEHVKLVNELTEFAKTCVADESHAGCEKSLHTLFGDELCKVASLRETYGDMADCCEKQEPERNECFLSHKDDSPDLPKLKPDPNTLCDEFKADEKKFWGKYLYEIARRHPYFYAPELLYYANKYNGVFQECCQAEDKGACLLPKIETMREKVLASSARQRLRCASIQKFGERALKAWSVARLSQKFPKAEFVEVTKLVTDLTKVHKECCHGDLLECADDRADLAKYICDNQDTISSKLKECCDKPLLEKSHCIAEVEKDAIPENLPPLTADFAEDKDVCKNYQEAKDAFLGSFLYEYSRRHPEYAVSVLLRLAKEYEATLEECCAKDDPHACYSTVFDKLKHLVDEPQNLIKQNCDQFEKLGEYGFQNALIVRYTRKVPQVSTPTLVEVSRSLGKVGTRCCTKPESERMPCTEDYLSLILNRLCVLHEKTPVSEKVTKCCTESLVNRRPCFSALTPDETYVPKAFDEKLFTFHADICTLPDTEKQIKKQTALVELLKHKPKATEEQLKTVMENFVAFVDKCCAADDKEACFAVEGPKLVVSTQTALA

[1] = small-molecule microarray binders of probe aXIP, primary screen, biochemical, NeuroSMM set, 635/667 nm fluorescence (AID 1119); settings: higher = more signal, called active from +8 up or from −8 down;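 note: probe is the protein aXip251-270 applied at 1 µg/mL to compound-printed slides; binding of probe to printed compounds measured as 667 nm fluorescence plus signal to noise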
[2] = small-molecule binders of probe aNOTCH3, primary screen, biochemical, small-molecule microarray, 635/667 nm fluorescence (AID 1120); settings: higher = more signal;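 note: probe is a biotin-tagged antibody raised against NOTCH3 rather than NOTCH3 protein; score merges spot fluorescence near 667 nm with spot signal to noise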
[3] = small-molecule binders of probe aNOTCH2, primary screen, biochemical, small-molecule microarray, 635/667 nm fluorescence (AID 1121); settings: higher = more signal;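 note: score merges feature fluorescence read at 667 nm with its signal to noise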
[4] = target: Carbonic anhydrase 2 (Homo sapiens) (UniProt P00918); experiment: CAII small-molecule binders, profiling panel, biochemical, small-molecule microarray, Alexa647-labelled CAII (AID 1122); settings: CAII-A647 binding fluorescence, higher = more signal
[5] = COS7 lysate on small-molecule microarray, probe aHis, 635 nm (AID 1123); settings: COS7 cell lysate, fluorescence, higher = more signal;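 note: z-score combines 667nm fluorescence intensity with signal-to-noise per printed compound spot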
[6] = compound binding in COS7 lysate, probe aLAP1, primary screen, cell lysate, small-molecule microarray (AID 1124); settings: probe aLAP1, fluorescence, higher = more signal;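 note: lysate comes from COS7 cells expressing LAP1 and is applied at 0.3 µg/mL; score merges spot fluorescence near 667 nm with signal-to-noise over triplicate slides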
Sam68 (KHDRBS1) = experiment: Sam68 small-molecule binders, primary screen, biochemical, small-molecule microarray, 635 nm fluorescence (AID 1125); settings: small-molecule microarray binding, higher = more signal;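 note: score merges 667 nm channel intensity with signal to noise over triplicate slides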
[7] = test system: Chordin-like protein 2 (CHRDL2); experiment: CHRDL2 small-molecule binders, primary screen, biochemical, small-molecule microarray, 635 nm fluorescence (AID 1126); settings: small-molecule microarray binding, fluorescence 635 nm; higher = more signal;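 note: printed compound slides probed with Chrdl2 protein at 4 µg/mL for 1 h at 4 C; score merges 667 nm emission intensity with signal to noise over three replicate slides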
[8] = target: Concanavalin-A (Canavalia ensiformis) (UniProt P02866); experiment: ConA small-molecule binders, primary screen, artefact control for SMM control protein annotation, biochemical, small-molecule microarray, Alexa647 label, 635 nm (AID 1127); settings: ConA-A647 binding fluorescence, higher = more signal;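 note: z combines 667 nm emission intensity with signal-to-noise across three replicate slides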
Chain of Concanavalin-A (Canavalia ensiformis) (P02866 whole entry, looked up): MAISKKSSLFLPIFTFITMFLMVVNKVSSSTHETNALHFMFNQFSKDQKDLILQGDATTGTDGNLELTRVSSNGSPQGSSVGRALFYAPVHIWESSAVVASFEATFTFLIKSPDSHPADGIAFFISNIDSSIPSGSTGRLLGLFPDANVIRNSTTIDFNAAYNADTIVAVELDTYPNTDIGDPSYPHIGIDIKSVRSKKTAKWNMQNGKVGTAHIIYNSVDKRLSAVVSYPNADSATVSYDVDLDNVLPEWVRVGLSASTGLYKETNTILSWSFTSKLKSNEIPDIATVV

[9] = anti-His antibody binders, primary screen, artefact control for SMM control protein annotation, biochemical, small-molecule microarray, 635 nm fluorescence (AID 1128); settings: anti-His Alexa647 antibody binding, higher = more signal;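 note: score merges feature fluorescence with signal-to-noise for each printed compound spot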
[10] = test system: Human papillomavirus type 1a E7 protein (residues 1-88); experiment: HPV1a E7 small-molecule binders, primary screen, biochemical, small-molecule microarray, residues 1-88, 635 nm (AID 1129); settings: small-molecule microarray binding, fluorescence 635 nm; higher = more signal
[11] = target: Focal adhesion kinase 1 (Homo sapiens) (UniProt Q05397); experiment: small-molecule microarray binders of FAK, primary screen, biochemical, 635/667 nm fluorescence, BSA, DTT (AID 1130); settings: PTK2 binding, 635 nm fluorescence, higher = more signal;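 note: composite of spot emission at 667 nm and signal to noise over triplicate slides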
Chain of Focal adhesion kinase 1 (Homo sapiens) (Q05397 whole entry, looked up): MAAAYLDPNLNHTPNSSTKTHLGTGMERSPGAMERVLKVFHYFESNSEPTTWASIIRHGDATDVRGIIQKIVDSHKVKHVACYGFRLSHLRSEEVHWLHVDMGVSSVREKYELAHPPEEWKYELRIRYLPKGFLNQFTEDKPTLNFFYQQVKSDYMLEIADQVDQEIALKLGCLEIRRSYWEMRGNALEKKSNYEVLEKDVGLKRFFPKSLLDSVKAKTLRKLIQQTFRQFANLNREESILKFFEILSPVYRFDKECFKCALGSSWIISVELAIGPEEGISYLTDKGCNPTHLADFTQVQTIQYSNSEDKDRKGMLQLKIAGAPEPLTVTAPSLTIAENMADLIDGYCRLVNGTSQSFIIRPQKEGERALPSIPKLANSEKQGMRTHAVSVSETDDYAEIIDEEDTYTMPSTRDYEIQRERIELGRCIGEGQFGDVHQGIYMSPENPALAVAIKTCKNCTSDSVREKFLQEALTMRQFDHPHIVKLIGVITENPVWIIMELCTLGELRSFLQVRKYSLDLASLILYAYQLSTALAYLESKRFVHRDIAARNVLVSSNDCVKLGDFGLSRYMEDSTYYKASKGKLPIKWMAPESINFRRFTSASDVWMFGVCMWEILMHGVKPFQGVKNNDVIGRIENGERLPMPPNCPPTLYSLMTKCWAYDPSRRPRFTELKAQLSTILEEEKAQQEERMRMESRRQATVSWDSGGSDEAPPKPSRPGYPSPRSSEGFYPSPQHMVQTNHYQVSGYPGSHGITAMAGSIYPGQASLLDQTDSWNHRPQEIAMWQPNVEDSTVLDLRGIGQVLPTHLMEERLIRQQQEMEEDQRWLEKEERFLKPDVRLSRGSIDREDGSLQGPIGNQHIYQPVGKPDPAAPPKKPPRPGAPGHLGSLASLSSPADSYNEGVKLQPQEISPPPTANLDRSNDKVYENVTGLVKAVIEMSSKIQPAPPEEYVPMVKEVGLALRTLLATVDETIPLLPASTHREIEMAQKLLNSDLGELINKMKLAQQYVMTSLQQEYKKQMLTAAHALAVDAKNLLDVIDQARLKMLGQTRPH

[12] = test system: Fibrinogen (Alexa647-labelled); experiment: fibrinogen binders on compound microarrays, profiling panel, artefact control for SMM control-protein annotation, biochemical, small-molecule microarray, 635/667 nm fluorescence (AID 1131); settings: fibrinogen-A647 binding fluorescence, higher = more signal;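 note: z-score merges 667 nm fluorescence with per-spot signal-to-noise over triplicate slides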
[13] = target: Follistatin (Homo sapiens) (UniProt P19883); experiment: follistatin binders on small-molecule microarrays, primary screen, biochemical, small-molecule microarray, 635/667 nm fluorescence (AID 1132); settings: FST binding, 635 nm fluorescence, higher = more signal
Chain of Follistatin (Homo sapiens) (P19883 whole entry, looked up): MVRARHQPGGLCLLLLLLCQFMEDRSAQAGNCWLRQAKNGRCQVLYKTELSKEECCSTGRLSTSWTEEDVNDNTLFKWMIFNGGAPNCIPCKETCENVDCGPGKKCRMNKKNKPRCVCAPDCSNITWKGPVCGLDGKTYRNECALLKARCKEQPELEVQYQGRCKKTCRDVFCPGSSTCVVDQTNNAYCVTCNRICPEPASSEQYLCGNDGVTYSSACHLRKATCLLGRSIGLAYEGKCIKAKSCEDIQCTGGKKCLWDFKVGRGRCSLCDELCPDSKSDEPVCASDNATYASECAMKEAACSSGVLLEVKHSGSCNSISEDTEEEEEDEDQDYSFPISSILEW

[14] = target: Fibroblast growth factor 2 (Homo sapiens) (UniProt P09038); experiment: FGF2 binders on small-molecule microarrays, primary screen, biochemical, small-molecule microarray, 635/667 nm fluorescence (AID 1133); settings: small-molecule microarray binding, FGF2, fluorescence 635/667; higher = more signal
Chain of Fibroblast growth factor 2 (Homo sapiens) (P09038 whole entry, looked up): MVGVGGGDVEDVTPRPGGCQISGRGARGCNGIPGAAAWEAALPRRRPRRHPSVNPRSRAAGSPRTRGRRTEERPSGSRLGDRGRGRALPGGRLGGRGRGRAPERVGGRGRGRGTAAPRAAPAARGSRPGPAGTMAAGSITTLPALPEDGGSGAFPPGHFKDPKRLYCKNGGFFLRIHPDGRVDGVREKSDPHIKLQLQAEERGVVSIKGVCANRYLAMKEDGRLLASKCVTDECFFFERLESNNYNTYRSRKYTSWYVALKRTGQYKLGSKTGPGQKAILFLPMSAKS

[15] = mitochondrial membrane potential change in A549 cells, profiling panel, cell-based, JC-1 fluorescence, basal, 24 h, 100 nL (AID 1138); settings: higher = more signal;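 note: A549 lung adenocarcinoma cells under basal conditions with no added stimulus; test concentration not given here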
Lefty1 = Lefty1 binders on small-molecule microarrays, primary screen, biochemical, small-molecule microarray, 635/667 nm fluorescence (AID 1139); settings: small-molecule microarray binding, fluorescence 635/667; higher = more signal
[16] = test system: wheat germ agglutinin (Triticum aestivum), Alexa647-labelled; experiment: wheat germ agglutinin binders on compound microarrays, profiling panel, artefact control for SMM control-protein annotation, biochemical, small-molecule microarray, 635/667 nm fluorescence (AID 1140); settings: WGA-A647 binding, 635 nm fluorescence, higher = more signal;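 note: score merges 667 nm feature emission with signal to noise over triplicate slides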
[17] = target: Luciferin 4-monooxygenase (Photinus pyralis) (UniProt P08659); experiment: firefly luciferase enzyme inhibitors, primary screen, biochemical, luminescence, purified enzyme, 2006 set (AID 1141); settings: SteadyGlo luminescence, 30 min, higher = more signal, called active from +8 up or from −8 down;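 note: cell-free assay with purified firefly luciferase at 100 ng per well in PBS; test concentration not given here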
Chain of Luciferin 4-monooxygenase (Photinus pyralis) (P08659 whole entry, looked up): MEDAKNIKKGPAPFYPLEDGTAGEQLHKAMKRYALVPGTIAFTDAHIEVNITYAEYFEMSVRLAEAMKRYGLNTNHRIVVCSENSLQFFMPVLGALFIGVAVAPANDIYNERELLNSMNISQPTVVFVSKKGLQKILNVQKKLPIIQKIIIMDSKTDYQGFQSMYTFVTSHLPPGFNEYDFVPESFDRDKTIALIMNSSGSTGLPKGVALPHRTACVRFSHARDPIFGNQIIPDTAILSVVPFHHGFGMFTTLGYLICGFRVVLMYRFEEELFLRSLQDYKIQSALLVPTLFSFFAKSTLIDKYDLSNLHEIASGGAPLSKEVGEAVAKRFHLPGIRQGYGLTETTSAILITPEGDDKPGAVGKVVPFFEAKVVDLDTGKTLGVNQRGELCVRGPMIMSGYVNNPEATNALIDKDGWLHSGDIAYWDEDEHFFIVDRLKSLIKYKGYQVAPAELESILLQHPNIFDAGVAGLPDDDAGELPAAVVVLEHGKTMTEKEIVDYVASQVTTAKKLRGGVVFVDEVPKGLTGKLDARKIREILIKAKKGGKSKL

| SMILES | composite z-score (Albumin (Bos taurus)) | composite Z-score [1] | composite z-score [2] | composite z-score [3] | composite z-score [4] | composite z-score [5] | composite z-score [6] | composite z-score (Sam68 (KHDRBS1)) | composite z-score [7] | composite z-score [8] | composite z-score [9] | composite z-score [10] | composite z-score [11] | composite z-score [12] | composite z-score [13] | composite z-score [14] | z-score [15] | composite z-score (Lefty1) | composite z-score [16] | z-score [17] |
| --- | --- | --- | --- | --- | --- | --- | --- | --- | --- | --- | --- | --- | --- | --- | --- | --- | --- | --- | --- | --- |
| [N-]=[N+]=NCc1ccccc1C[C@]1(C(=O)NCc2ccccc2)N=C(c2ccc(OCCCO)cc2)O[C@H]1c1ccccc1 | 0.992 | 0.945 (inactive) | 0.2 | 0.139 | 0.396 | 1.85 | 1.45 | 1.16 | -1.4 | 1.09 | 1.67 | 1.18 | 0.445 | 0.813 | -0.257 | -0.0593 | 0.488 | -1.17 | 1.24 | -1.19 (inactive) |
| Cc1ccc(S[C@]2(C(=O)NCC(C)C)CC(=O)N(C(C)C)[C@@H]2c2ccc(CO)cc2)cc1 | -0.283 | 0.0333 (inactive) | -0.255 | -0.163 | 0.747 | 0.301 | -0.311 | -0.749 | -0.589 | -0.522 | -1.15 | 0.259 | -0.267 | -1.48 | 0.259 | 0.206 | 0.69 | -0.477 | -1.76 | -0.204 (inactive) |
| CC(C)(C)OC(=O)CC[C@@]1(C(=O)N2CCOCC2)N=C(c2ccc(OCCCO)cc2)O[C@@H]1c1ccccc1 | 1.01 | -0.0503 (inactive) | 0.0927 | -0.0017 | 0.904 | 3.76 | 0.599 | 1.31 | -1.26 | 0.962 | 3.83 | 1.25 | 0.217 | 0.938 | 1.33 | 0.324 | 2.16 | -0.508 | 1.54 | -1.99 (inactive) |
| C=CCNC(=O)[C@H]1[C@@H]2C(=O)O[C@@H](c3ccccc3)[C@@H](c3ccccc3)N2[C@@H](c2ccccc2OCCO)[C@]12C(=O)N(C(=O)OCCOC)c1ccc(C#CCCO)cc12 | 0.0097 | 0.433 (inactive) | 0.142 | 0.399 | 0.417 | 1.79 | 0.665 | 1.32 | 1.18 | 1.11 | 1.34 | 1.09 | 1.02 | 0.614 | 1.42 | 1.72 | 1.7 | 0.817 | 0.958 | -1.66 (inactive) |
| O=C(NCc1ccccc1)[C@@H]1c2ccccc2C(=O)N(Cc2ccccc2Cl)[C@H]1c1ccc(CO)cc1 | -0.0154 | 1.24 (inactive) | 0.0749 | -0.0165 | 0.693 | 2.36 | 0.954 | 1.35 | 0.702 | 1.13 | 2.46 | 1.17 | 0.719 | 0.562 | 1.47 | 1.22 | 1.88 | 0.817 | 0.704 | -1.01 (inactive) |
| C=CCN1C(=O)[C@@]2(O[C@@H](CCO)[C@H]([Si](C)(C)c3ccc(OC)cc3)[C@H]2C)c2cc(N3C(=O)c4cccc5cccc3c45)ccc21 | 0.691 | -0.159 (inactive) | 0.0425 | -0.0956 | 0.355 | 0.964 | 1.13 | 0.897 | -0.487 | 1.06 | 2.09 | 1 | 0.617 | 0.302 | -0.233 | -0.145 | -0.456 | -0.272 | 0.525 | -1.53 (inactive) |
| CCN(CC)c1ccc(N2CC=CC34O[C@@H]5C=CCOC(=O)[C@@H]5[C@H]3C(=O)N(C(CO)C(C)C)[C@@H]4C2=O)cc1 (stereo not given in full) | -0.819 | 0.316 (inactive) | -0.405 | -0.104 | -0.604 | -0.408 | 0.23 | -0.635 | -0.42 | -0.374 | -1.59 | -1.27 | -0.596 | -0.236 | -0.529 | -0.208 | 1.39 | -0.771 | -1.13 | -0.638 (inactive) |
| C#CCN1C(C(=O)OCC)OC[C@H]1c1ccccc1 (stereo not given in full) | -0.0202 | 0.369 (inactive) | -0.128 | -0.0861 | -0.0406 | 4.71 | 0.847 | 0.487 | 0.602 | 0.303 | 0.264 | -0.334 | 5.01 | 0.559 | 0.552 | 0.469 | 0.833 | 0.732 | 0.299 | -0.547 (inactive) |
| COCCCN1C(=O)[C@@]2(Cc3ccccc31)c1ccccc1C(=O)N(Cc1ccccc1Cl)[C@H]2c1ccc(CO)cc1 | -0.538 | -0.17 (inactive) | -0.126 | -0.162 | 0.106 | -0.0024 | 0.179 | 0.0462 | -0.272 | 0.0915 | -1.15 | -1.53 | -0.557 | -0.358 | -0.45 | -0.0761 | 0.83 | -0.348 | -1.02 | -1.13 (inactive) |
